According to PubChem BioAssay AID1159580 (chemical genetic matrix, 2015):
Out of some 5,500 compounds screened, about 2,000 (36%) were called active. Not shown: some 18% with an inconclusive outcome. Cut-off read from the data, not from the text of the source: active = normalized growth mostly below about 0.91 (no sharp cut-off); inconclusive = no clear call, values can overlap the other calls; inactive = mostly above about 0.92. The list shows a part of the results.

Assay: chemical genetic growth profiling, strain panel (AID 1159580);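 note: tested at 20 µM; growth read once vehicle control cultures reached saturation at 30 °C; 1 = growth at the plate median or of vehicle wells; lower values mean less growth of the strain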
Conditions: growth OD

Measured: normalized growth

Nc1ncnc2c1ncn2C1O[C@H](COP(=O)(O)O)[C@@H](O)[C@H]1O (some centres not stated)
active: S. cerevisiae deletion strains, locus YKR001C, strain vps1, active compounds read low 0.581 | S. cerevisiae deletion strains, locus YLR268W, strain sec22, active compounds read low 0.627 | S. cerevisiae deletion strains, locus YLR418C, strain cdc73, active compounds read low 0.471 | S. cerevisiae deletion strains, locus YML032C, strain rad52, active compounds read low 0.417 | S. cerevisiae deletion strains, locus YML124C, strain tub3, active compounds read low 0.829 | S. cerevisiae deletion strains, locus YMR078C, strain ctf18, active compounds read low 0.838 | S. cerevisiae deletion strains, locus YMR223W, strain ubp8, active compounds read low 0.81 | S. cerevisiae deletion strains, locus YNL271C, strain bni1, active compounds read low 0.895 | S. cerevisiae deletion strains, locus YNL307C, strain MCK1, active compounds read low 0.847 | S. cerevisiae deletion strains, locus YNR052C, strain pop2, active compounds read low 0.476 | S. cerevisiae deletion strains, locus YOL147C, strain pex11, active compounds read low 0.516 | S. cerevisiae deletion strains, locus YOR144C, strain elg1, active compounds read low 0.645 | S. cerevisiae deletion strains, locus YOR184W, strain ser1, active compounds read low 0.636 | S. cerevisiae deletion strains, locus YPR163C, strain tif3, active compounds read low 0.725 | S. cerevisiae deletion strains, locus YPR167C, strain met16, active compounds read low 0.858 | S. cerevisiae deletion strains, strain wtn01, active compounds read low 0.866
inactive: S. cerevisiae deletion strains, locus YJR075W, strain HOC1, active compounds read low 1.04 | S. cerevisiae deletion strains, locus YKL009W, strain mrt4, active compounds read low 1.02 | S. cerevisiae deletion strains, locus YKL068W, active compounds read low 0.993 | S. cerevisiae deletion strains, locus YKL085W, strain MDH1 (second series), active compounds read low 1 | S. cerevisiae deletion strains, locus YKL085W, strain MDH1, active compounds read low 1 | S. cerevisiae deletion strains, locus YKL160W, strain elf1, active compounds read low 1 | S. cerevisiae deletion strains, locus YKL190W, strain CNB1, active compounds read low 1.01 | S. cerevisiae deletion strains, locus YKR026C, strain gcn3, active compounds read low 1 | S. cerevisiae deletion strains, locus YKR091W, strain srl3, active compounds read low 0.995 | S. cerevisiae deletion strains, locus YLL001W, strain dnm1, active compounds read low 1.03 | S. cerevisiae deletion strains, locus YLL026W, active compounds read low 1.01 | S. cerevisiae deletion strains, locus YLL041C, strain sdh2, active compounds read low 0.981 | S. cerevisiae deletion strains, locus YLR027C, strain aat2, active compounds read low 1.02 | S. cerevisiae deletion strains, locus YLR039C, strain RIC1, active compounds read low 1.04 | S. cerevisiae deletion strains, locus YLR058C, strain SHM2, active compounds read low 1.02 | S. cerevisiae deletion strains, locus YLR102C, strain apc9, active compounds read low 0.962 | S. cerevisiae deletion strains, locus YLR113W, strain HOG1, active compounds read low 1 | S. cerevisiae deletion strains, locus YLR221C, strain rsa3, active compounds read low 0.969 | S. cerevisiae deletion strains, locus YLR258W, strain gsy2, active compounds read low 0.987 | S. cerevisiae deletion strains, locus YLR262C, strain YPT6 (second series), active compounds read low 1.03 | S. cerevisiae deletion strains, locus YLR262C, strain YPT6, active compounds read low 1.02 | S. cerevisiae deletion strains, locus YLR320W, strain mms22, active compounds read low 0.983 | S. cerevisiae deletion strains, locus YLR330W, strain CHS5, active compounds read low 1.01 | S. cerevisiae deletion strains, locus YLR342W, strain FKS1 (second series), active compounds read low 1.04 | S. cerevisiae deletion strains, locus YLR342W, strain FKS1, active compounds read low 1.02 | S. cerevisiae deletion strains, locus YLR357W, strain rsc2, active compounds read low 1.02 | S. cerevisiae deletion strains, locus YLR370C, strain arc18, active compounds read low 1.01 | S. cerevisiae deletion strains, locus YLR371W, strain rom2, active compounds read low 0.986 | S. cerevisiae deletion strains, locus YLR384C, strain iki3, active compounds read low 1 | S. cerevisiae deletion strains, locus YML016C, strain PPZ1, active compounds read low 1.01 | S. cerevisiae deletion strains, locus YML120C, strain ndi1, active compounds read low 1.01 | S. cerevisiae deletion strains, locus YMR058W, strain fet3, active compounds read low 1.01 | S. cerevisiae deletion strains, locus YMR125W, strain sto1, active compounds read low 0.987 | S. cerevisiae deletion strains, locus YMR129W, active compounds read low 0.994 | S. cerevisiae deletion strains, locus YMR205C, strain PFK2, active compounds read low 1.02 | S. cerevisiae deletion strains, locus YMR231W, strain pep5, active compounds read low 0.999 | S. cerevisiae deletion strains, locus YMR263W, strain SAP30, active compounds read low 1.01 | S. cerevisiae deletion strains, locus YMR307W, strain GAS1, active compounds read low 0.974 | S. cerevisiae deletion strains, locus YNL067W, strain RPL9B, active compounds read low 1.02 | S. cerevisiae deletion strains, locus YNL071W, strain lat1, active compounds read low 0.998 | S. cerevisiae deletion strains, locus YNL128W, strain TEP1, active compounds read low 1.02 | S. cerevisiae deletion strains, locus YNL153C, strain GIM3, active compounds read low 1.01 | S. cerevisiae deletion strains, locus YNL183C, strain NPR1, active compounds read low 0.97 | S. cerevisiae deletion strains, locus YNL209W, strain ssb2, active compounds read low 0.998 | S. cerevisiae deletion strains, locus YNL233W, strain BNI4, active compounds read low 1.01 | S. cerevisiae deletion strains, locus YNL248C, strain rpa49, active compounds read low 0.977 | S. cerevisiae deletion strains, locus YNL250W, strain rad50, active compounds read low 1 | S. cerevisiae deletion strains, locus YNL298W, strain CLA4, active compounds read low 0.918 | S. cerevisiae deletion strains, locus YNL322C, strain KRE1 (second series), active compounds read low 0.991 | S. cerevisiae deletion strains, locus YNL322C, strain KRE1, active compounds read low 1.01 | S. cerevisiae deletion strains, locus YNR049C, strain mso1, active compounds read low 0.994 | S. cerevisiae deletion strains, locus YOL006C, strain TOP1, active compounds read low 1.04 | S. cerevisiae deletion strains, locus YOL012C, strain htz1 0.221 | S. cerevisiae deletion strains, locus YOR001W, strain rrp6, active compounds read low 1.02 | S. cerevisiae deletion strains, locus YOR061W, strain CKA2, active compounds read low 1.01 | S. cerevisiae deletion strains, locus YOR069W, strain VPS5, active compounds read low 1.01 | S. cerevisiae deletion strains, locus YOR070C, strain gyp1, active compounds read low 0.995 | S. cerevisiae deletion strains, locus YOR080W, strain dia2, active compounds read low 1 | S. cerevisiae deletion strains, locus YOR083W, strain WHI5, active compounds read low 0.988 | S. cerevisiae deletion strains, locus YOR106W, strain vam3, active compounds read low 1.03 | S. cerevisiae deletion strains, locus YOR136W, strain idh2, active compounds read low 0.953 | S. cerevisiae deletion strains, locus YOR231W, strain MKK1, active compounds read low 1.01 | S. cerevisiae deletion strains, locus YOR265W, strain rbl2, active compounds read low 1 | S. cerevisiae deletion strains, locus YOR270C, strain vph1, active compounds read low 0.996 | S. cerevisiae deletion strains, locus YOR290C, strain snf2, active compounds read low 0.972 | S. cerevisiae deletion strains, locus YOR316C, strain cot1, active compounds read low 0.969 | S. cerevisiae deletion strains, locus YPL051W, strain arl3, active compounds read low 1.01 | S. cerevisiae deletion strains, locus YPL055C, strain LGE1, active compounds read low 1.07 | S. cerevisiae deletion strains, locus YPL078C, strain atp4, active compounds read low 1.03 | S. cerevisiae deletion strains, locus YPL106C, strain sse1, active compounds read low 0.997 | S. cerevisiae deletion strains, locus YPL240C, strain hsp82, active compounds read low 0.998 | S. cerevisiae deletion strains, locus YPL241C, strain CIN2, active compounds read low 1.01 | S. cerevisiae deletion strains, locus YPL256C, strain CLN2, active compounds read low 0.995 | S. cerevisiae deletion strains, locus YPR119W, strain clb2, active compounds read low 0.935 | S. cerevisiae deletion strains, locus YPR141C, strain kar3, active compounds read low 0.995 | S. cerevisiae strains, strain wild type, active compounds read low 1.02
